The values that follow come from PubChem BioAssay (EPA / NIEHS).

Activity calls are given as the source filed them. How the source made its calls: active means hit-call score of the fitted dose curve at least 0.9, where 1 is the maximum; inactive means score below 0.9.

This assay is described as follows: ATG_M_19_CIS: Attagene CIS-FACTORIAL HepG2 Assay for M19 Transcription Factor (Internal Marker) (AID 2282939). As to conditions: HepG2 Attagene CIS-FACTORIAL M19 internal marker reporter; actives raise or lower the signal. As for the experimental part:
ATG_CIS is a cell-based, multiplexed-readout assay that uses HepG2, a human liver cell line, with measurements taken at 24 hours after chemical dosing in a 24-well plate.ATG_M_19_CIS is one of 52 assay component(s) measured or calculated from the ATG_CIS assay. It is designed to make measurements of mRNA induction, a form of inducible reporter, as detected with fluorescence intensity signals by Reverse transcription polymerase chain reaction (RT-PCR) and Capillary electrophoresis technology.Data from the assay component ATG_M_19_CIS was analyzed into 1 assay endpoint. This assay endpoint, ATG_M_19_CIS, was analyzed with bidirectional fitting relative to DMSO as the negative control and baseline of activity. Using a type of inducible reporter, measures of mRNA for gain or loss-of-signal activity can be used to understand the background control at the transcription factor-level as they relate to the gene . Furthermore, this assay endpoint can be referred to as a secondary readout, because this assay has produced multiple assay endpoints where this one serves a background control function. To generalize the intended target to other relatable targets, this assay endpoint is annotated to the background measurement intended target family, where the subfamily is internal marker.
Human liver HepG2 cells are transiently transfected with multiple reporter transcription units (MRTUs) in 6-well plates using FuGene 6 reagent (Roche; 3 ml FuGene/1 mg DNA). The MRTU constructs are regulated by a cis-regulating element (promoter). […] A major difference between the CIS and TRANS system is that in CIS activities of endogenous TFs are measured, whereas the TRANS assay evaluates changes in activities of exogenous, chimeric NR-Gal4 proteins. […] At the end of 24 hour incubation, total RNA was isolated using TriZol reagent (Invitrogen). The isolated RNA is then reverse-transcribed using oligo(dT) primer and Mo-MLV reverse transcriptase (Invitrogen) with DNAse I (Ambion) treatment for 30 min. The one-tenth of the produced cDNA was amplified by PCR using Taq DNA polymerase (Invitrogen) and two reporter sequence-specific primers. The PCR products were fluorescently labeled by primer extension with 6-arboxyfluorescein (6-FAM) 5'-labeled reporter sequence-specific primer (2 min at 95 C, 20 s at 68 C and 10 min at 72 C) and these products were digested with 5U of HpaI (New England Biolabs) for 2h at 37 C. The fragments were purified using Qiaquick PCR columns (Qiagen), analyzed on an ABI 3130xL genetic analyzer (Applied Biosystems) with peak positions identified by using a set of X-rhodamine (ROX)-labeled MapMarker1000 molecular weight standards (BioVentures). The raw capillary electrophoresis data was processed using Attagraph software (Attagene).
In the case of `Cc1ccncc1`, the compound was classed as inactive. The same measure for `[Na+]`: “inactive”.

`CN(C)c1ccc(C=O)cc1`: the compound was classed as inactive. The same measure for `CC(=O)CC(C)(C)C1CCCCC1`: “inactive”; for `CC(=O)C1C(=O)C=C(C)OC1=O` (stereo not given): “inactive”; for `CC(=N[Si](C)(C)C)O[Si](C)(C)C`: “inactive”. The same measure for `CC(O)CNCC(C)O` (stereo not given): “inactive”. Regarding `CC1=CC[C@@H]2C[C@H]1C2(C)C`, the call was inactive. The same measure for `N#CCCCC(C#N)CCC#N` (stereo not given): “inactive”; for `C=CC(=O)OCCCCCC`: “inactive”; for `CC(=O)OC(C)(C)C`: “inactive”.

As to `CC(C)COC(=O)c1ccccc1`, the compound was classed as inactive. The same measure for `CCCCCCCCCCCCS`: “inactive”; for `CCCCCCCC1CCCC1=O` (stereo not given): “inactive”.

On to `C=C1CC/C=C(\C)CC[C@@H]2[C@@H]1CC2(C)C`, for which the outcome was inactive. In the case of `c1ccc(Sc2ccccc2)cc1`, the call was inactive.

For `[Cl][Dy]([Cl])[Cl]`, the compound was called inactive. The same measure for `CCCCCCCCCCCCCC(=O)OCC`: “inactive”; for `CCCCCCCCOS(=O)(=O)O`: “inactive”; for `COc1ccc(C(C)=O)cc1`: “inactive”.

On to `C=CCOCC(O)CO` (stereo not given), for which the call was inactive.

Take `CCC(=O)OCC=Cc1ccccc1`: the outcome was inactive. The same measure for `c1ccc(Cc2ccccc2)cc1`: “inactive”. The same measure for `COC(=O)c1ccc(C(=O)OC)cc1`: “inactive”.

As for `C=CC(O)CCCCC` (stereo not given), the outcome was inactive. The same measure for `ClCCOCCOCCCl`: “inactive”; for `CC(C)N1C(=O)c2ccccc2C1=O`: “inactive”. The same measure for `Cc1cc(O)c2c(c1)C(=O)c1cc(O)cc(O)c1C2=O`: “inactive”; for `C=CCOC(=O)/C=C\C(=O)OCC=C`: “inactive”; for `CCC(=O)OC/C=C(\C)CCC=C(C)C`: “inactive”. The same measure for `CC(=O)N(C)C`: “inactive”; for `CCc1cccc(O)c1`: “inactive”. For `CC(C)Cc1ccccc1`, the compound was called inactive.

Turning to `O=[N+]([O-])c1cc(N(CCO)CCO)ccc1NCCO`, the result was inactive. `CC1(C)[C@H](C=C(Cl)Cl)[C@H]1C(=O)OCc1cccc(Oc2ccccc2)c1`: the compound was called inactive.

As to `CCCCC1CCCCC(=O)O1` (stereo not given), the call was inactive. With `FC(F)(F)c1ccc(Cl)c(Cl)c1`, the outcome was inactive.

As to `CCCCCc1cccc(=O)o1`, the compound was called inactive. The same measure for `CCCC1CCOC(C)S1` (stereo not given): “inactive”; for `CC(C)C(=O)OCC=Cc1ccccc1`: “inactive”.
